# Source: PubChem (National Center for Advancing Translational Sciences (NCATS))
# EPAC2 antag: EPAC2 (human) antagonism | Potency, µM (top dose mostly 114 µM), most hits filed as inhibitors | AID 720708 | Q8WZA2 | 0.18% of 360,000 active | EPAC2 GEF exchange of Rap1B-BODIPY-GDP, fluorescence; further: nearly all actives have a fitted effect of over 45% in size
# EPAC1 ag: activates human EPAC1 exchange factor. AID 720707. EPAC1 agonist qHTS, biochemical assay; response scale: 100% = response to 6.5 mM cAMP. O95398. Potency, µM (highest dose often 154 µM), hits mostly activators. 0.073% of 360,000 active; further: nearly all actives have a fitted effect of over 60% in size
#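 Nucleotide exchange by EPAC1 (100 nM) on Rap1B–BODIPY-GDP (250 nM) in the presence of 50 uM GDP is tracked fluorescently at 480/540 nm over 30 min. Signals are normalized to a 6.5 mM cAMP control.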
# EPAC2 agonist: agonists of human EPAC2 (RAPGEF4). Potency, µM (highest dose often 154 µM), actives largely listed as activators. 0.079% of 360,000 active. EPAC2 activation, biochemical qHTS; response scale: 100% = 6.5 mM cAMP response. AID 720711; further: nearly all actives have a fitted effect of over 50% in size
#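 Nucleotide exchange monitored as fluorescence drop when BODIPY-GDP leaves Rap1B. Reaction: 100 nM EPAC2, 250 nM RAP1B-BODIPY-GDP, 50 uM GDP, room temperature, kinetic read over 30 min. Activity expressed relative to 6.5 mM cAMP.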
# FBPA coupling cs: counter-screen for Giardia aldolase inhibitors: coupling enzyme system; coupling enzyme system counterscreen, AmpLite Red fluorescence; activity change, negative = inhibition, % at 58.2 µM, hits read low; 0.67% of 290,000 active; in the data active means activity change below about -30%
#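 Compounds tested against the coupling enzymes alone at 57.5 uM final; readout was AmpLite Red fluorescence (525/598 nm) after 20 min at RT.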
# USP1-UAF1 inh: blocks the human USP1/UAF1 deubiquitinase complex. O94782. recombinant USP1/UAF1, Ub-Rhodamine cleavage fluorescence. Potency, µM (series often up to 57.1 µM), hits mostly inhibitors. 0.23% of 390,000 active; further: nearly all actives have a fitted effect of over 60% in size
# Target sequence (O94782 whole entry, looked up): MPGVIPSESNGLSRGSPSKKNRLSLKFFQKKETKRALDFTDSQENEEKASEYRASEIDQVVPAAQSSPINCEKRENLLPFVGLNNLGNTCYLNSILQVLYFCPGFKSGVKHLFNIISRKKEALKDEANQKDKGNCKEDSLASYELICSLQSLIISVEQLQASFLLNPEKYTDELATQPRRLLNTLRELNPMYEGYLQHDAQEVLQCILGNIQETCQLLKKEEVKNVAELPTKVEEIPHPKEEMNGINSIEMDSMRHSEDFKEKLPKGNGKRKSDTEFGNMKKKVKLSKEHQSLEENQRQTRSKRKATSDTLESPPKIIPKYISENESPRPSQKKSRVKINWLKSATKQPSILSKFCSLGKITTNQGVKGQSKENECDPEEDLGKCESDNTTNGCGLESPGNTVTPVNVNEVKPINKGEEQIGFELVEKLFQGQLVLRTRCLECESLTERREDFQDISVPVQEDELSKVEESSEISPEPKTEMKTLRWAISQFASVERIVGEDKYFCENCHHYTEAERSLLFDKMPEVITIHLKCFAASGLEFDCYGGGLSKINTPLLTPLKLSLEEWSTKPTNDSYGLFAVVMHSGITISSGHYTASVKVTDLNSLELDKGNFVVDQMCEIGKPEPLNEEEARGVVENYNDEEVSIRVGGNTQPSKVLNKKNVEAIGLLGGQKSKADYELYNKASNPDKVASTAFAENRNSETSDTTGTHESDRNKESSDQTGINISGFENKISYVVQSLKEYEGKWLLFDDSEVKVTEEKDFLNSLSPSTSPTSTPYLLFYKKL
#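 High-throughput fluorogenic screen: 1nM USP1/UAF1 complex, Ub-Rho substrate 150nM final, 50mM HEPES pH 7.8 with 0.5mM EDTA, 0.1 mg/ml BSA, 1mM TCEP and 0.01% Tween-20.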
# EPAC1 antagonist: blocks human EPAC1 exchange factor. O95398. EPAC1 GEF assay, Rap1b-BODIPY-GDP exchange fluorescence. Potency, µM (series often up to 115 µM), hits mostly inhibitors. 0.14% of 360,000 active; further: nearly all actives have a fitted effect of over 50% in size
# Hits are given with their value; . = inactive; ? = inconclusive; / = not tested or not shown. Sampled rows, rich in hits. Any-hit rate of the full collection: about 0.87%. Unless noted, the call rests on the fitted dose curve; in most records, active means well fitted curve in the direction sought with a large enough effect; inconclusive means small, poorly fitted or top-dose-only effect, or another doubt; inactive means no such curve, though single readings can be large; an effect the other way counts as inactive or inconclusive.
SMILES,EPAC2 antag,EPAC1 ag,EPAC2 agonist,FBPA coupling cs,USP1-UAF1 inh,EPAC1 antagonist
CCC[C@H]1CC(=O)C=C(c2ccsc2)ON1C(=O)OC(C)(C)C,18µM,.,.,/,.,.
COc1cccc(NC(=O)COC(=O)C2CCN(S(=O)(=O)c3cccs3)CC2)c1,.,.,.,.,.,.
Oc1cccc(/C=N/Nc2cc(N3CCCC3)nc(N3CCCC3)n2)c1,.,.,.,-32,?,.
O=C1c2ccccc2C(=O)c2[nH]c(=O)[nH]c21,.,.,.,.,28µM,.
COc1cccc(CNC(=O)CCn2cccn2)c1,/,/,/,/,.,/
Cc1cc(/C=C2\SC(=S)NC2=O)c(C)n1C,.,.,.,.,.,?
CC1=CC(C)(C)N(C(=O)CCl)c2cc(C)ccc21,50µM,.,.,.,.,.
CCC(CO)Nc1ccc(-c2n[nH]c(=O)c3ccccc23)cc1[N+](=O)[O-] (stereo not given),.,.,.,.,.,.
CCOc1ccc(C(N)=O)cc1OC,.,.,.,.,.,.
C=CC[C@@H](CC(=O)N[C@H](CO)Cc1ccccc1)C(=O)N[C@H](COC(=O)[C@@H](CC=C)Cc1ccc(F)cc1)C(C)(C)C,.,.,.,/,?,.
COc1ccc(/C=N/Nc2cc(=O)n(C)c(=O)n2C)cc1OC,.,.,.,-35,.,.
COC(=O)C(N)Cc1ccc(O)c(O)c1 (stereo not given),.,.,.,.,.,.
Cn1c(NNC(=O)c2ccc(C(C)(C)C)cc2)cc(=O)n(C)c1=O,.,.,.,-34.0,.,.
O=[N+]([O-])c1ccc(Sc2cccc[n+]2[O-])c2nonc12,56µM,.,.,-80,?,35µM
COc1ccc2nc3c(c([Si](C)(C)C(C)(C)C)c2c1)Cn1c-3cccc1=O,/,/,/,.,/,/
O=S(=O)(O)c1cc(O)c2cc(Nc3ccccc3)ccc2c1,.,.,.,/,?,?
CC1CCc2cccc3c2N1c1cc(C#N)c(C#N)cc1O3 (stereo not given),.,.,.,.,28µM,.
CCN(CC)c1ccc(/C=C/C(=O)C2C(=O)C=C(C)OC2=O)cc1 (stereo not given),.,.,.,.,4.5µM,.
CCOC(=O)c1ccc(COC(=O)c2ccc3c(c2)-c2ccccc2C3=O)cc1,.,.,.,.,.,.
COc1ccccc1N=Nc1c(C)noc1C,.,.,.,.,.,.
NS(=O)(=O)c1ccc(NCc2ccccc2OCc2ccccc2F)cc1,.,.,.,/,.,.
Cc1ccc(C(CCN(Cc2ccccc2)C(=O)c2ccco2)c2ccco2)cc1 (stereo not given),?,.,.,.,.,50µM
CCCCn1nnnc1C(c1ccccc1)N1CCN(C(C)=O)CC1 (stereo not given),.,.,.,/,/,.
NC(=O)C1CCN(CC(=O)Nc2cc(S(=O)(=O)N3CCOCC3)ccc2N2CCCC2)CC1,.,.,.,/,.,.
N#CC(C#N)=C1C(=O)N(CCN2CCOCC2)c2ccccc21,.,.,.,-36,.,.
SMILES,EPAC2 antag,EPAC1 ag,EPAC2 agonist,FBPA coupling cs,USP1-UAF1 inh,EPAC1 antagonist
O=S(=O)(O)c1cccc2c(N=Nc3ccc(O)c4ncccc34)cccc12,.,?,?,.,?,?
COc1ccc2c(c1)CCc1cn3nc(C)cc3nc1-2,.,.,.,-45,.,.
COC(=O)c1sccc1NC(=S)OC,.,.,.,.,.,.
CC(=O)c1ccc(NS(=O)(=O)c2cc3c(cc2C)N(C)CCO3)cc1,.,.,.,.,.,.
O=C(Cc1ccc2c(c1)OCO2)NN=Cc1ccc([N+](=O)[O-])o1,.,.,.,/,.,.
COc1ccc(S(=O)(=O)N2CCCCC2)cc1NC(=O)c1c(F)cccc1Cl,.,.,.,/,.,56.2µM
COC(=O)CSc1nc(-c2ccccc2)cc(-c2ccco2)c1C#N,.,.,.,-32,.,.
O=C(Nc1ccc2nc(-c3ccco3)c(-c3ccco3)nc2c1)NC1CC1,.,.,.,-37,?,50µM
COc1cc(C(=O)ON=C2C=C(C)C(=O)C(C)=C2)cc(OC)c1OC,.,.,.,.,.,.
Cc1noc(C)c1NC(=O)N1CCN(Cc2ccccc2)CC1,.,.,.,.,.,.
CC(C)(C)C(=O)NCc1ccc(C(=O)CSc2nnc(C3CC3)n2C2CC2)s1,.,.,.,/,.,.
COc1ccccc1CNS(=O)(=O)c1ccc(-n2cnnn2)c(OC)c1,.,.,.,.,.,.
C=C(C)Cn1c(C)cc(C)c(S(=O)(=O)c2ccc(C)cc2)c1=O,35.5µM,.,.,.,?,.
CNC(=O)c1ccc(CN(C)CC(=O)Nc2ccccc2C(=O)NC2CC2)cc1,.,.,.,/,.,.
COC(=O)c1n[nH]n(-c2cc(Cl)cc(Cl)c2)c1=O,.,.,.,.,.,.
CCOC(=O)C1=C(Cc2ccc(C)cc2)C(=O)c2ccccc2C1=O,/,/,/,-47,/,/
COc1ccc2c(c1OC)C(=O)N(c1nc(SC)n[nH]1)C2=O,.,.,.,.,.,.
CCn1c(=O)c2ccccc2n2c(SCC(N)=O)nnc12,.,.,.,.,.,.
CCC(c1ccc(O)c(O)c1)C(CC)c1ccc(O)c(O)c1 (stereo not given),.,.,.,/,.,.
COC1=C(Nc2ccc(O)cc2)C(=O)c2ccccc2C1=O,.,.,.,-32.5,?,?
Cc1ccc(S(=O)(=O)N2CCN=C2SCc2ccccc2)cc1,.,.,.,-35,.,.
C=CCOc1ccc(C=NNc2ccc(S(=O)(=O)Nc3ccccc3C(=O)O)cc2[N+](=O)[O-])cc1OC,?,.,.,/,?,50µM
CCN(CC)C(=O)c1cccc2c1C(=O)c1ccccc1-2,.,.,.,.,.,.
COc1cc(/C=C\C(=O)Nc2cc(=O)n(C)c(=O)n2C)cc(OC)c1OC,.,.,.,.,.,.
CCOc1ccc(NC(=S)Nc2cccc3cnccc23)cc1,.,.,.,-45,.,.
COc1cccc(C2CC(=O)N3CN(c4cccc(Cl)c4C)CSC3=C2C#N)c1OC (stereo not given),.,.,.,.,.,.
COc1ccc(C(=O)c2c(C(F)(F)F)oc3c2C(=O)c2ccccc2C3=O)cc1OC,.,.,.,-55,?,?
